Assay [1] is described as follows: qHTS RealTime-Glo MT Cell Viability Assay in HEK293 cells - 16 hour (AID 1224872). Also: nearly all actives have a fitted effect of over 50% in size. Also: potency is read from the fitted curve at half-maximal effect. In outline: (§1)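 HEK293 cells were seeded at 600 cells/well together with NanoLuc luciferase and cell-permeant prosubstrate, preincubated 5 h at 37 C/5% CO2, then given compound in DMSO by pintool. Luminescence from viable-cell prosubstrate reduction was read repeatedly over 40 h.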
Background: Quantitative high-throughput screening tests each substance at several concentrations.

Assay [2] in a line: qHTS RealTime-Glo MT Cell Viability Assay in HepG2 cells - 8 hour (AID 1224873). Also: nearly all actives have a fitted effect of over 55% in size. Also: potency is read from the fitted curve at half-maximal effect. A digest of the protocol:
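HepG2 cells (600/well) mixed with RealTime-Glo MT reagent, settled 5 h at 37 C/5% CO2 before compound addition. Nonlytic NanoLuc luminescence from viable-cell prosubstrate reduction read repeatedly during 40 h treatment at 37 C.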

The nature of assay [3]: qHTS RealTime-Glo MT Cell Viability Assay in HEK293 cells - 40 hour (AID 1224874). Also: nearly all actives have a fitted effect of over 50% in size. Also: potency is read from the fitted curve at half-maximal effect. Particulars: RealTime-Glo luminescence; max response: stronger effect = lower value. A digest of the protocol: (§2)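 Cells were seeded together with NanoLuc luciferase and a prosubstrate that viable cells reduce to a luciferase substrate. After a 5 h incubation at 37 C/5% CO2, compounds were added and luminescence was measured repeatedly during 40 h of treatment.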

Assay [4] is described as follows: qHTS RealTime-Glo MT Cell Viability Assay in HepG2 cells - 32 hour (AID 1224877). Also: nearly all actives have a fitted effect of over 55% in size. Also: potency is read from the fitted curve at half-maximal effect. In outline: (§3)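 HepG2 cells were seeded at 600 cells/well together with NanoLuc luciferase and a cell-permeant prosubstrate, preincubated 5 h at 37 C/5% CO2, then pin-dosed with compounds in DMSO. Nonlytic luminescence from viable cells was read at each time point.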
The nature of assay [5]: A CellTox Green Cytotoxicity Assay to monitor cytotoxicity in HepG2 cells - 24 hour (AID 1224878). Also: nearly all actives have a fitted effect of over 45% in size. Also: potency is read from the fitted curve at half-maximal effect. In outline: (§4)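 Read-out is fluorescence of a cyanine dye excluded from live cells that stains DNA of dead HepG2 cells, with signal proportional to cytotoxicity. Plates were read at 0, 8, 16, 24, 32 and 40 h after compound addition.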
Assay [6] in a line: A CellTox Green Cytotoxicity Assay to monitor cytotoxicity in HepG2 cells - 40 hour (AID 1224879). Also: nearly all actives have a fitted effect of over 40% in size. Also: potency is read from the fitted curve at half-maximal effect. A digest of the protocol:
as §4

A short description of assay [7]: A CellTox Green Cytotoxicity Assay to monitor cytotoxicity in HEK293 cells - 32 hour (AID 1224881). Also: nearly all actives have a fitted effect of over 40% in size. Also: potency is read from the fitted curve at half-maximal effect. A digest of the protocol: (§5)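 Nonlytic real-time cytotoxicity: HEK293 + CellTox Green reagent plated, 5 h preincubation, pintool compound addition (23 nL in DMSO), 37 C for 40 h, fluorescence measured at successive time points.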
Assay [8] is described as follows: A CellTox Green Cytotoxicity Assay to monitor cytotoxicity in HepG2 cells - 0 hour (AID 1224882). Also: nearly all actives have a fitted effect of over 35% in size. In outline:
as §4

A short description of assay [9]: A CellTox Green Cytotoxicity Assay to monitor cytotoxicity in HepG2 cells - 32 hour (AID 1224883). Also: nearly all actives have a fitted effect of over 50% in size. Also: potency is read from the fitted curve at half-maximal effect. In outline: as §4
The nature of assay [10]: qHTS RealTime-Glo MT Cell Viability Assay in HepG2 cells - 16 hour (AID 1224885). Also: nearly all actives have a fitted effect of over 50% in size. Also: potency is read from the fitted curve at half-maximal effect. A digest of the protocol:
as §3

Assay [11] is described as follows: qHTS RealTime-Glo MT Cell Viability Assay in HEK293 cells - 24 hour (AID 1224886). Also: nearly all actives have a fitted effect of over 50% in size. Also: potency is read from the fitted curve at half-maximal effect. A digest of the protocol:
as §1

A short description of assay [12]: qHTS RealTime-Glo MT Cell Viability Assay in HEK293 cells - 8 hour (AID 1224887). Also: nearly all actives have a fitted effect of over 50% in size. Also: potency is read from the fitted curve at half-maximal effect. In outline:
as §2

A short description of assay [13]: A CellTox Green Cytotoxicity Assay to monitor cytotoxicity in HEK293 cells - 16 hour (AID 1224888). Also: nearly all actives have a fitted effect of over 35% in size. Also: potency is read from the fitted curve at half-maximal effect. A digest of the protocol: as §5
Assay [14] in a line: qHTS assay to identify small molecule antagonists of the estrogen receptor alpha (ER-alpha) signaling pathway using the BG1 cell line in the presence of 0.1 nM 17-beta-estradiol - cell viability counter screen (AID 1259241). Also: nearly all actives have a fitted effect of over 40% in size. Also: potency is read from the fitted curve at half-maximal effect. In outline:
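Measures cytotoxicity alongside the ER-alpha antagonist readout: VM7Luc4E2 cells, charcoal-stripped serum, 0.1 nM 17beta-estradiol final, 22 hr compound incubation at 37C, CellTiter-Fluor fluorescence.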

Assay [15] can be described thus: A CellTox Green Cytotoxicity Assay to monitor cytotoxicity in HEK293 cells - 24 hour (AID 1224875). Also: series mostly up to about 77 µM; nearly all actives have a fitted effect of over 45% in size. A digest of the protocol:
as §5

Assay [16] in a line: A CellTox Green Cytotoxicity Assay to monitor cytotoxicity in HepG2 cells - 16 hour (AID 1224876). Also: nearly all actives have a fitted effect of over 45% in size. Also: potency is read from the fitted curve at half-maximal effect. In outline: as §4
Assay [17] in a line: qHTS RealTime-Glo MT Cell Viability Assay in HEK293 cells - 0 hour (AID 1224880). Also: top concentration of the series differs between compounds; nearly all actives have a fitted effect of over 45% in size. In outline:
as §2

A short description of assay [18]: A CellTox Green Cytotoxicity Assay to monitor cytotoxicity in HEK293 cells - 8 hour (AID 1224884). Also: nearly all actives have a fitted effect of over 35% in size. Also: potency is read from the fitted curve at half-maximal effect. A digest of the protocol: as §5
Assay [19] in a line: qHTS RealTime-Glo MT Cell Viability Assay in HepG2 cells - 0 hour (AID 1224889). Also: nearly all actives have a fitted effect of over 50% in size. In outline:
as §3

The nature of assay [20]: A CellTox Green Cytotoxicity Assay to monitor cytotoxicity in HepG2 cells - 8 hour (AID 1224890). Also: nearly all actives have a fitted effect of over 45% in size. Also: potency is read from the fitted curve at half-maximal effect. A digest of the protocol: as §4

Several values for one entry are separate records, joined by “and”; a condition that tells them apart may be missing. Equal entries are not always repeated. Inconclusive results are not listed. The source holds several records for some structures; these can differ, active in one and inactive in another. Activity calls are given as the source filed them. Calls follow the shape of the dose curve; as a rule, active = well fitted curve in the direction sought with a large enough effect in the repeat runs; inconclusive = weak or mixed curves; inactive = no such curve, though single readings can be large; an effect the other way counts as inactive or inconclusive.
% is scaled to controls: 0 for no effect and ±100 for the full control effect.

Consider `CCN=C1C=CC(=C(c2ccc(N(CC)CC)cc2)c2ccc(N(CC)CC)cc2)c2ccccc21`, for which the Potency is 13.7 µM (active) in [1]; 19.4 µM (active) in assay [2]; 5.46 µM (active) in assay [3]; 19.4 µM (active) in [4]; 17.3 µM (active) in assay [5]; 19.4 µM (active) in assay [6]. In addition, the Potency is 13.7 µM (active) in assay [7]; 19.4 µM (active) in [9]; 19.4 µM (active) in assay [10]; 7.71 µM (active) in assay [11]; 17.3 µM (active) in assay [12]; 19.4 µM (active) in assay [13]. The Potency in assay [14] is 24.2 µM (active). For the same molecule, in assay [8], the Potency entry is “inactive”.

On to `O=C(O)CC(=O)O`, for which the Potency result in [1], in assay [2], in assay [15], in assay [16], in assay [4] and in assay [5] was “inactive” in each case. Besides, the Potency entry in [6], in assay [17], in [7], in assay [8], in assay [9] and in assay [18] was “inactive” in each case. In addition, the Potency result in assay [10], in assay [11], in [12], in assay [13], in assay [19] and in [20] was “inactive” each time. Also, the Potency result in assay [14] was “inactive”.

For the molecule `Cc1occc1SSc1ccoc1C`, the Potency result in assay [1], in assay [2], in assay [4], in assay [17], in assay [18] and in assay [10] was “inactive” throughout. For the same molecule, the Potency entry in assay [11], in assay [12], in [13], in assay [19] and in assay [14] was “inactive” each time. Besides, the max response in assay [3] was -28.3% (inactive). Also, the Potency in assay [6], in [7] and in assay [9] was 54.9 µM (active) in each case.

In the case of `CC1CCCCN1CCCOC(=O)c1ccc(OC2CCCCC2)cc1` (stereo not given), the Potency is 15.1 µM (active) in assay [1]; 21.3 µM (active) in assay [3]; 26.8 µM (active) in assay [5]; 26.8 µM (active) in assay [6]; 26.8 µM (active) in [9]; 16.9 µM (active) in [11]. Further, the Potency in assay [12] was 10.7 µM (active). The Potency entry in [2], in assay [17], in [8], in [18], in [10] and in [13] was “inactive” each time. Further, the Potency entry in assay [19] and in assay [20] was “inactive” each time.

On to `C1CC(COCC2CO2)CCC1COCC1CO1` (stereo not given), for which the Potency entry in assay [1], in assay [2], in [15], in [16], in assay [4] and in assay [5] was “inactive” throughout. Further, the Potency result in assay [6], in assay [17], in assay [7], in assay [8], in [9] and in assay [18] was “inactive” each time. Besides, the Potency result in [10], in [12], in assay [13], in assay [19], in assay [20] and in assay [14] was “inactive” throughout.

`NCCCCCCNCCCCCCN`: the Potency entry in assay [1], in [2], in assay [16], in assay [4], in [5] and in [6] was “inactive” in each case. Also, the Potency entry in [17], in assay [8], in assay [9], in assay [18], in [10] and in [11] was “inactive” in each case. Moreover, the Potency entry in assay [12], in [13] and in assay [20] was “inactive” in each case. The max response in assay [3] is -6.12% (inactive).

Regarding `CN(C)CCN1CCOCC1`, the Potency result in [1], in assay [2], in assay [15], in assay [16], in assay [4] and in assay [5] was “inactive” in each case. Also, the Potency entry in assay [6], in [17], in assay [7], in assay [8], in assay [9] and in assay [18] was “inactive” each time. The Potency entry in assay [10], in assay [11], in assay [12], in assay [13], in assay [19] and in assay [20] was “inactive” in each case. Further, the Potency result in [14] is “inactive”.

With `CCCOc1sc(C(=O)N2CCC(c3cc(CN)ccc3F)CC2)c(C)c1Br`, the Potency was 20 µM (active) in assay [1]; 31.8 µM (active) in [2]; 31.8 µM (active) in [3]; 20 µM (active) in assay [16]; 22.5 µM (active) in [4]; 20 µM (active) in assay [5]. Further, the Potency is 15.9 µM (active) in [6]; 31.8 µM (active) in assay [7]; 17.9 µM (active) in assay [9]; 40 µM (active) in assay [18]; 22.5 µM (active) in assay [10]; 20 µM (active) in assay [11]. Moreover, the Potency in [12] is 17.9 µM (active); in assay [13], 35.7 µM (active); in assay [20], 40 µM (active). The Potency result in assay [8] was “inactive”.

For `NC(=O)c1ccccc1N`, the Potency result in [1], in [2], in assay [15], in assay [16], in [4] and in [5] was “inactive” in each case. The Potency result in assay [6], in assay [17], in assay [7], in assay [8], in [9] and in [18] was “inactive” in each case. Moreover, the Potency result in assay [10], in assay [11], in assay [12], in [13], in assay [19] and in [20] was “inactive” in each case. Besides, in assay [14], the Potency entry was “inactive”.

Take `COc1ccc(-n2nc(CCC(=O)N(C)O)cc2-c2ccc(Cl)cc2)cc1`: the Potency result in [1], in [2], in assay [15], in assay [16], in [4] and in assay [17] was “inactive” in each case. Further, the Potency result in [7], in assay [8], in assay [18], in [10], in assay [12] and in assay [20] was “inactive” throughout. The Potency result in assay [14] is “inactive”.

`COc1cccc(CCc2ccccc2OCC(CN(C)C)OC(=O)CCC(=O)O)c1` (stereo not given): the Potency entry in assay [1], in assay [2], in [4], in [17], in assay [7] and in assay [8] was “inactive” each time. Moreover, the Potency entry in assay [18], in assay [10], in assay [11], in [12], in assay [13] and in assay [19] was “inactive” in each case. The Potency entry in assay [20] and in [14] was “inactive” throughout. In addition, the Potency in assay [6] is 26.8 µM (active).

Take `O=Nc1ccc(NO)cc1`: the Potency result in [1], in assay [2], in assay [15], in [4], in assay [5] and in assay [6] was “inactive” throughout. The Potency result in [17], in assay [7], in [8], in [9], in [18] and in assay [10] was “inactive” each time. For the same molecule, the Potency entry in assay [11], in [12], in [13], in assay [19], in assay [20] and in [14] was “inactive” throughout.

With `CCN(CC)CCSC(=O)C(c1ccccc1)c1ccccc1`, the Potency result in assay [1], in assay [2], in assay [4], in assay [5], in [17] and in [8] was “inactive” throughout. Besides, the Potency result in assay [18], in assay [10], in assay [11], in [12], in assay [19] and in assay [20] was “inactive” in each case. The Potency entry in [14] is “inactive”.

Regarding `C=C(c1ccc(C(=O)O)cc1)c1cc2c(cc1C)C(C)(C)CCC2(C)C`, the Potency result in [1], in assay [2], in assay [4], in assay [17], in assay [8] and in assay [18] was “inactive” in each case. Besides, the Potency entry in assay [10], in assay [12], in [20] and in assay [14] was “inactive” each time. Further, the Potency is 24.5 µM (active) in assay [16]; 38.9 µM (active) in assay [5]; 49 µM (active) and 23.9 µM (active) in assay [6]; 30.9 µM (active) and inactive in [7]; 43.6 µM (active) in assay [9].

The values above are taken from PubChem BioAssay (Tox21).
